In the library only some 3.5% were active in any assay of this set; here they are far more common.
TEAD-YAP inh: TEAD-YAP interaction inhibition; actives 1.4% (n = 640,000); inhibition, % at 9.12 µM; HEK-TIYL cells, TEAD-Gal4/YAP UAS-luciferase luminescence; in the data active means inhibition above about 32%
FBW7 activator: activators of human E3 ligase FBW7; Q969H0; AlphaScreen FBW7–phospho-cyclin E peptide binding, activator screen; normalized activity (activation), % at 26.1 µM; actives 0.13% (n = 650,000); AID 1259310; in the data active means normalized activity above about 1.9%;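 further: purified mutant Fbw7 with reduced substrate affinity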
MITF inh: blocks human microphthalmia-associated transcription factor. inhibition, % at 2.6 µM. actives 0.91% (n = 650,000). O75030. AlphaScreen MITF homodimerization, bead proximity signal; in the data active means inhibition above about 50%
GPR151 activ: activates the human receptor GPR151. Q8TDV0. PathHunter beta-arrestin GPR151 cells, luminescence. activation, % at 11.2 µM. actives 1% (n = 650,000). AID 1508602; in the data active means activation above about 4.9%
GPR151 confirm: human GPR151 activation, confirmation screen. 6,700 tested, under 10 active. GPR151 PathHunter beta-arrestin cells, luminescence, 90 min; % of EA-reagent control over plate median. activation, % at 11.2 µM. shares compounds with GPR151 activ;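 active means mean percent activation across replicates above the confirmation screen cutoff of 4.91%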
GPR119 counter: GPR119 activation, counter-screen for GPR151 activators | shares compounds with GPR151 activ | actives 0.3% (n = 6,700) | AID 1508611 | GPR119 PathHunter beta-arrestin cells, luminescence, 90 min; 0 = compound-well median, 100 = enzyme-acceptor control | activation, % at 11.2 µM;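 active means mean percent activation in the counterscreen above 29.09%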;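 further: counterscreen on off-target GPR119 to flag nonselective hits from the GPR151 activator screen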
Large screens that a line does not name were inactive (follow-up assays come after a bar, where shown); ! = not confirmed by another sample.

NC(N)=NC(N)=Nc1cccc(Cl)c1	GPR151 activ 10! | GPR151 confirm inactive | GPR119 counter inactive
CCC(C)NC(=O)Cn1nc(-c2ccccc2)ccc1=O (centres undefined)	GPR151 activ 8.5 | GPR151 confirm inactive | GPR119 counter inactive
CCN(CC)C(=O)C1CCCN(c2nc3ncnc(Nc4ccc(NC(C)=O)cc4)c3[nH]2)C1 (centres undefined)	none
O=C(CC12CC3CC(CC(C3)C1)C2)Nc1cccc2ncccc12	GPR151 activ 6.3 | GPR151 confirm inactive | GPR119 counter inactive
O=C(CSc1nc2ccccc2[nH]1)Nc1cc(Cl)ccc1Cl	GPR151 activ 11 | GPR151 confirm inactive | GPR119 counter inactive
COc1ccc(C[C@H](N)C(=O)N[C@@H]2[C@@H](CO)OC(n3cnc4c(N(C)C)ncnc43)[C@@H]2O)cc1 (some centres undefined)	TEAD-YAP inh 100, GPR151 activ 6.8! | GPR151 confirm inactive | GPR119 counter inactive
COC(=O)c1ccc(/C=N/NC(=O)C2COc3ccccc3O2)cc1 (centres undefined)	none
COCCN1C(=O)c2oc3cc(C)c(C)cc3c(=O)c2C1c1ccc(Cl)cc1 (centres undefined)	none
CC1(C2CCN(C(=O)C(=O)c3ccccc3)CC2)NC(=O)N(C2Cc3ccccc3C2)C1=O (centres undefined)	GPR151 activ 5.2 | GPR151 confirm inactive | GPR119 counter inactive
CCCCN(CC)c1ncnc2scc(-c3ccccc3)c12	GPR151 activ 8.0 | GPR151 confirm inactive | GPR119 counter inactive
CCCCCOC(=O)Cn1c(-c2ccccc2)nc2ccccc2c1=O	none
C=C(C)[C@@H]1CC=C(CN(C)Cc2nnc(SCc3ccncc3)n2C)CC1	none
O=C(Cn1c(=O)n(-c2ccccc2)c(=O)c2oc3ccccc3c21)N1CCCCC1	GPR151 activ 5.1 | GPR151 confirm inactive | GPR119 counter inactive
CC(C)c1ccc(NC(=O)CSc2nc3ccccc3n2S(=O)(=O)c2cccs2)cc1	none
Cc1c(CCO)sc[n+]1CC(=O)OC1CC(C)CCC1C(C)C (centres undefined)	GPR151 activ 5.4 | GPR151 confirm inactive | GPR119 counter inactive
COc1ccccc1-c1nnc(C2CCN(S(=O)(=O)c3ccccc3)CC2)o1	GPR151 activ 5.8 | GPR151 confirm inactive | GPR119 counter inactive
Cn1c(SCC(=O)c2ccc([N+](=O)[O-])cc2)nnc1-c1ccc(N)cc1	none
Cc1ccc2c(c1)cc(CN(C(=O)c1ccccc1)C1CCCC1)c1nnnn12	none
O=C(COc1ccccc1F)Nc1cc(-c2ccccc2)nn1CCO	none
CCOC(=O)C1CCN(C(=O)c2ccc(N3CC4CC(C3)c3cccc(=O)n3C4)c(NC(=O)c3ccc(F)cc3)c2)CC1 (centres undefined)	none
CCSc1nnc(C)c(=O)[nH]1	none
O=C(Nc1ccc(F)cc1F)C(=O)N1CCCCC1	GPR151 activ 7.1 | GPR151 confirm inactive | GPR119 counter inactive
O=C(O)CSc1nnc(-c2ccc3c(c2)OCO3)o1	none
Cc1ccc(C(=O)ON2C(=O)c3ccccc3C2=O)cc1C	GPR151 activ 7.6 | GPR151 confirm inactive | GPR119 counter inactive
O=C(Nc1cccc(Cl)c1)c1cc(S(=O)(=O)N2CCN(c3ccccc3)CC2)ccc1F	none
COc1cccc(CNC(=O)c2c(C(F)(F)F)nc3c(OC)cccn23)c1	none
Cc1ccc(-c2cc(C(F)(F)F)n3ncc(C(=O)NC(C)C)c3n2)cc1	GPR151 activ 5.0 | GPR151 confirm inactive | GPR119 counter inactive
COc1ccc(N2C(=O)CC(NCCNC(=O)c3ccc(Cl)cc3)C2=O)cc1 (centres undefined)	GPR151 activ 18 | GPR151 confirm inactive | GPR119 counter inactive
Cc1ccc(CNC(=O)c2sccc2-n2cccc2)cc1	GPR151 activ 5.6 | GPR151 confirm inactive | GPR119 counter inactive
Cc1ccc(-n2cc(-c3ccccc3)c3c(NC(C)C)ncnc32)cc1	none
